Test results reported in PubChem BioAssay AID1159580 (chemical genetic matrix, 2015).
About 2,000 (36%) of roughly 5,500 compounds were called active. About 18% were inconclusive and are not listed. Rule as the data show it: active = normalized growth mostly below about 0.91 (no sharp cut-off); inconclusive = no clear call, values can overlap the other calls; inactive = mostly above about 0.92. This is one part of the list.

Experiment: chemical genetic growth profiling, strain panel (AID 1159580);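 also: tested at 20 µM; growth read once vehicle control cultures reached saturation at 30 °C; 1 = growth at the plate median or of vehicle wells; lower values mean less growth of the strain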
Settings: growth OD

Measured: normalized growth

CCS(=O)(=O)CCn1c([N+](=O)[O-])cnc1C
inactive: S. cerevisiae deletion strains, locus YJR075W, strain HOC1, hits give low values 0.981 | S. cerevisiae deletion strains, locus YKL009W, strain mrt4, hits give low values 1.04 | S. cerevisiae deletion strains, locus YKL068W, hits give low values 1.02 | S. cerevisiae deletion strains, locus YKL085W, strain MDH1 (second series), hits give low values 1.04 | S. cerevisiae deletion strains, locus YKL085W, strain MDH1, hits give low values 1.04 | S. cerevisiae deletion strains, locus YKL160W, strain elf1, hits give low values 1.03 | S. cerevisiae deletion strains, locus YKL190W, strain CNB1, hits give low values 1.01 | S. cerevisiae deletion strains, locus YKR001C, strain vps1, hits give low values 1.03 | S. cerevisiae deletion strains, locus YKR026C, strain gcn3, hits give low values 0.984 | S. cerevisiae deletion strains, locus YKR091W, strain srl3, hits give low values 0.999 | S. cerevisiae deletion strains, locus YLL001W, strain dnm1, hits give low values 0.993 | S. cerevisiae deletion strains, locus YLL026W, hits give low values 1.01 | S. cerevisiae deletion strains, locus YLL041C, strain sdh2, hits give low values 0.993 | S. cerevisiae deletion strains, locus YLR027C, strain aat2, hits give low values 0.997 | S. cerevisiae deletion strains, locus YLR039C, strain RIC1, hits give low values 1.07 | S. cerevisiae deletion strains, locus YLR058C, strain SHM2, hits give low values 1.01 | S. cerevisiae deletion strains, locus YLR102C, strain apc9, hits give low values 1.01 | S. cerevisiae deletion strains, locus YLR113W, strain HOG1, hits give low values 0.938 | S. cerevisiae deletion strains, locus YLR221C, strain rsa3, hits give low values 0.989 | S. cerevisiae deletion strains, locus YLR258W, strain gsy2, hits give low values 1.01 | S. cerevisiae deletion strains, locus YLR262C, strain YPT6 (second series), hits give low values 0.967 | S. cerevisiae deletion strains, locus YLR262C, strain YPT6, hits give low values 1.1 | S. cerevisiae deletion strains, locus YLR268W, strain sec22, hits give low values 1.01 | S. cerevisiae deletion strains, locus YLR320W, strain mms22, hits give low values 0.972 | S. cerevisiae deletion strains, locus YLR330W, strain CHS5, hits give low values 1.01 | S. cerevisiae deletion strains, locus YLR342W, strain FKS1 (second series), hits give low values 1.06 | S. cerevisiae deletion strains, locus YLR342W, strain FKS1, hits give low values 1.02 | S. cerevisiae deletion strains, locus YLR357W, strain rsc2, hits give low values 0.999 | S. cerevisiae deletion strains, locus YLR370C, strain arc18, hits give low values 1 | S. cerevisiae deletion strains, locus YLR371W, strain rom2, hits give low values 1.01 | S. cerevisiae deletion strains, locus YLR384C, strain iki3, hits give low values 1.01 | S. cerevisiae deletion strains, locus YLR418C, strain cdc73, hits give low values 1.03 | S. cerevisiae deletion strains, locus YML016C, strain PPZ1, hits give low values 1.01 | S. cerevisiae deletion strains, locus YML032C, strain rad52, hits give low values 1.03 | S. cerevisiae deletion strains, locus YML120C, strain ndi1, hits give low values 1 | S. cerevisiae deletion strains, locus YML124C, strain tub3, hits give low values 1 | S. cerevisiae deletion strains, locus YMR058W, strain fet3, hits give low values 1 | S. cerevisiae deletion strains, locus YMR078C, strain ctf18, hits give low values 1.01 | S. cerevisiae deletion strains, locus YMR125W, strain sto1, hits give low values 0.976 | S. cerevisiae deletion strains, locus YMR129W, hits give low values 0.98 | S. cerevisiae deletion strains, locus YMR205C, strain PFK2, hits give low values 0.988 | S. cerevisiae deletion strains, locus YMR223W, strain ubp8, hits give low values 1.04 | S. cerevisiae deletion strains, locus YMR231W, strain pep5, hits give low values 0.991 | S. cerevisiae deletion strains, locus YMR263W, strain SAP30, hits give low values 1.02 | S. cerevisiae deletion strains, locus YMR307W, strain GAS1, hits give low values 1.21 | S. cerevisiae deletion strains, locus YNL067W, strain RPL9B, hits give low values 1.02 | S. cerevisiae deletion strains, locus YNL071W, strain lat1, hits give low values 0.982 | S. cerevisiae deletion strains, locus YNL128W, strain TEP1, hits give low values 1.02 | S. cerevisiae deletion strains, locus YNL153C, strain GIM3, hits give low values 1.01 | S. cerevisiae deletion strains, locus YNL183C, strain NPR1, hits give low values 0.915 | S. cerevisiae deletion strains, locus YNL209W, strain ssb2, hits give low values 0.987 | S. cerevisiae deletion strains, locus YNL233W, strain BNI4, hits give low values 1.02 | S. cerevisiae deletion strains, locus YNL248C, strain rpa49, hits give low values 1.01 | S. cerevisiae deletion strains, locus YNL250W, strain rad50, hits give low values 1.02 | S. cerevisiae deletion strains, locus YNL271C, strain bni1, hits give low values 1.02 | S. cerevisiae deletion strains, locus YNL298W, strain CLA4, hits give low values 1.03 | S. cerevisiae deletion strains, locus YNL307C, strain MCK1, hits give low values 1.05 | S. cerevisiae deletion strains, locus YNL322C, strain KRE1 (second series), hits give low values 1.01 | S. cerevisiae deletion strains, locus YNL322C, strain KRE1, hits give low values 1.01 | S. cerevisiae deletion strains, locus YNR049C, strain mso1, hits give low values 0.997 | S. cerevisiae deletion strains, locus YNR052C, strain pop2, hits give low values 1.01 | S. cerevisiae deletion strains, locus YOL006C, strain TOP1, hits give low values 1.04 | S. cerevisiae deletion strains, locus YOL012C, strain htz1 0.976 | S. cerevisiae deletion strains, locus YOL147C, strain pex11, hits give low values 1 | S. cerevisiae deletion strains, locus YOR001W, strain rrp6, hits give low values 0.971 | S. cerevisiae deletion strains, locus YOR061W, strain CKA2, hits give low values 1.01 | S. cerevisiae deletion strains, locus YOR069W, strain VPS5, hits give low values 1 | S. cerevisiae deletion strains, locus YOR070C, strain gyp1, hits give low values 1.01 | S. cerevisiae deletion strains, locus YOR080W, strain dia2, hits give low values 1.01 | S. cerevisiae deletion strains, locus YOR083W, strain WHI5, hits give low values 1 | S. cerevisiae deletion strains, locus YOR106W, strain vam3, hits give low values 1.02 | S. cerevisiae deletion strains, locus YOR136W, strain idh2, hits give low values 1.02 | S. cerevisiae deletion strains, locus YOR144C, strain elg1, hits give low values 1.01 | S. cerevisiae deletion strains, locus YOR184W, strain ser1, hits give low values 1.07 | S. cerevisiae deletion strains, locus YOR231W, strain MKK1, hits give low values 0.962 | S. cerevisiae deletion strains, locus YOR265W, strain rbl2, hits give low values 0.994 | S. cerevisiae deletion strains, locus YOR270C, strain vph1, hits give low values 0.977 | S. cerevisiae deletion strains, locus YOR290C, strain snf2, hits give low values 1.02 | S. cerevisiae deletion strains, locus YOR316C, strain cot1, hits give low values 1.02 | S. cerevisiae deletion strains, locus YPL051W, strain arl3, hits give low values 1.03 | S. cerevisiae deletion strains, locus YPL055C, strain LGE1, hits give low values 1.06 | S. cerevisiae deletion strains, locus YPL078C, strain atp4, hits give low values 1.01 | S. cerevisiae deletion strains, locus YPL106C, strain sse1, hits give low values 0.994 | S. cerevisiae deletion strains, locus YPL240C, strain hsp82, hits give low values 0.991 | S. cerevisiae deletion strains, locus YPL241C, strain CIN2, hits give low values 1.01 | S. cerevisiae deletion strains, locus YPL256C, strain CLN2, hits give low values 0.973 | S. cerevisiae deletion strains, locus YPR119W, strain clb2, hits give low values 1 | S. cerevisiae deletion strains, locus YPR141C, strain kar3, hits give low values 1.02 | S. cerevisiae deletion strains, locus YPR163C, strain tif3, hits give low values 1.01 | S. cerevisiae deletion strains, locus YPR167C, strain met16, hits give low values 1.02 | S. cerevisiae deletion strains, strain wtn01, hits give low values 1 | S. cerevisiae strains, strain wild type, hits give low values 1.05
